The values that follow come from PubChem BioAssay AID1878 (Sanford-Burnham Center for Chemical Genomics, 2009).

The structures appear in SMILES notation. Screen size: about 1,000 compounds; about 200 (20%) were called active. No stated cut-off is given here; in the data, active means inhibition above about 55%; inactive means the rest. A selection follows. Results with a measured potency or affinity are listed apart.

Sequence of Dual specificity protein phosphatase 3 (Homo sapiens) (P51452 whole entry, looked up): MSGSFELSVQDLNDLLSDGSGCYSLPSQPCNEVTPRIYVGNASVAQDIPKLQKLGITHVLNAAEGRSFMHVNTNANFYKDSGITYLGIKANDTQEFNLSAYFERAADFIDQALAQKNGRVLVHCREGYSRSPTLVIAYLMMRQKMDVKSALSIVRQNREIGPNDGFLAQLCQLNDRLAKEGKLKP

The experiment concerns the target Dual specificity protein phosphatase 3 (Homo sapiens) (UniProt P51452). Put plainly: VHR1 phosphatase inhibitors, biochemical (AID 1878). To be noted: recombinant VHR phosphatase, fluorogenic substrate; at 13.3 µM; hits give high values.
Broadly, the inhibition is the drop in the measured response relative to a control, in per cent. `CC(=O)c1ccc(OCC(=O)N2CCCC(Nc3ccc(C)c(C)c3)C2)cc1` (stereo not drawn): the inhibition was 3.2% (inactive).

Turning to `CCN(CC)CCC(=O)N1c2ccccc2CCc2ccc(NC(=O)OC(C)C)cc21`, the inhibition was 3.9% (inactive). As for `Cc1cc2c(cc3c(=O)n(CC(=O)NCCCN4CC(C)CC(C)C4)ncn32)s1` (stereo not drawn), the inhibition is -3.8% (inactive).

In the case of `CC(C)(C)c1cc(=O)n2[nH]c(N)nc2n1`, the inhibition was -15.2% (inactive). In the case of `COc1ccc(C)c(NC(=O)NCCc2cnc[nH]2)c1` it was 7.6% (inactive); in that of `Fc1cc(F)nc(NCc2ccccc2)n1`, 8.1% (inactive); in that of `COc1ccc(C(=O)/C=C2/C(=O)Nc3ccccc32)cc1OC`, 13.2% (inactive). For the compound `Cc1cccc(NC(=O)Cc2nnc(NC(=O)Nc3ccccc3F)s2)c1`, the inhibition was 16.3% (inactive). As for `COc1ccc(-c2ccnc3[nH]n(-c4ccccc4)c(=O)c23)cc1`, the figure is 7.3% (inactive). Regarding `Nc1cc(=O)[nH]c(SCC(=O)Nc2ccc(Oc3ccccc3)cc2)n1`, the inhibition was -5% (inactive). As for `Cc1ccc(-c2nnn3c2nc(NCCc2ccc(S(N)(=O)=O)cc2)c2ccccc23)cc1`, the inhibition is 98.7% (active). As for `Brc1ccc(C2=Nc3ccccc3C(c3ccncc3)=NN2)cc1`, the figure is 82.1% (active); as for `Cc1ccc(-n2ncc3c2CCCC3NC(=O)CCc2cnccn2)cc1C` (stereo not drawn), -2.7% (inactive); as for `CN(C)c1nc(-c2ccccc2)c2cc(Cl)ccc2n1`, 9% (inactive). For `CSc1ncc(C(=O)Nc2ccccc2C)c(C)n1`, the inhibition was 6.2% (inactive). With `COc1ccc(CNCC(O)(c2ccccc2)c2ccc(F)cc2)cc1OC` (stereo not drawn), the inhibition was 13% (inactive). As for `O=C(CSc1nc(-c2ccccc2)nc2c1Cc1ccccc1O2)Nc1ccc(C(=O)O)cc1`, the inhibition is 98.8% (active).

For the compound `COc1cccc(-c2ocnc2C(=O)Nc2ccc(N3CCOCC3)cc2N2CCOCC2)c1`, the inhibition is -5.2% (inactive). In the case of `COc1ccc(Cc2nnc(NC(=O)c3ccco3)s2)cc1` it was -10% (inactive); in that of `COc1ccc(C2=NN(C(=O)CCCC(=O)O)C(c3cn(-c4ccccc4)nc3-c3ccccc3)C2)cc1` (stereo not drawn), 91.6% (active); in that of `Cc1ccc2nc(SCC(=O)NCc3ccc(F)cc3)[nH]c2c1`, 19.1% (inactive). For `O=C(O)CCCN1C(=O)c2ccccc2Sc2ncccc21`, the inhibition is 2.1% (inactive). `CCCCCCN1CC(=O)N2Cc3[nH]c4ccccc4c3C[C@H]2C1=O`: the inhibition is 11.5% (inactive). In the case of `CC1CCCCN1CC(O)COc1ccc(OCC(O)CN2CCCCC2C)cc1` (stereo not drawn) it was -5.3% (inactive); in that of `CC1CCN(CCCNC(=O)C2CC(=O)N(CCc3ccccc3)C2)CC1` (stereo not drawn), -14.3% (inactive); in that of `COc1ccccc1-c1cc(C(=O)Nc2cccnc2Cl)no1`, 12.2% (inactive).

Regarding `C=C(C)CCC(C)N1CCC(n2nccc2NC(=O)CCCc2ccccc2)CC1` (stereo not drawn), the inhibition was -2.3% (inactive). Take `CCn1c(=O)n(CC)c2cc(N3CCCC3)c(NC(=O)c3cccc(OC)c3)cc21`: the inhibition is 0.2% (inactive).

Regarding `CCc1ccc2nc(NC(=O)c3ccc4c(=O)[nH]c(CN5CCOCC5)nc4c3)sc2c1`, the inhibition is 66.5% (active). As for `Nn1c(SCC(=O)Nc2ccccc2F)nnc1C1CCCCC1`, the figure is 18.2% (inactive). On to `CC(O)CNc1nc2c(c(=O)n(Cc3ccc(Cl)cc3)c(=O)n2C)n1C` (stereo not drawn), for which the inhibition is 27.1% (inactive).

With `CCn1c2ccccc2c2n[nH]c(=S)nc21`, the inhibition was -2.6% (inactive). On to `Cc1ccccc1OCCCN1CCOCC1`, for which the inhibition is 2% (inactive). As for `CN1CCCN(C(=O)c2cccc(Cl)c2)CC1`, the figure is -8.6% (inactive); as for `CC1=CC(=O)c2c(O)ccc(O)c2C1=O`, 65.2% (active). As for `COc1ccc(C(=O)NCc2ccc(N3CCN(C)CC3)cc2)cc1`, the figure is 21.1% (inactive).

For `Oc1ccc(NCc2ccc(OCc3ccccc3)cc2)cc1`, the inhibition was -5.6% (inactive). In the case of `Cc1ccc(NC2CCCN(C(=O)c3ccccn3)C2)cc1C` (stereo not drawn) it was -5.3% (inactive); in that of `O=C(Nc1ccncc1)c1cc(-c2ccccn2)nc2ccc(Br)cc12`, 84.4% (active); in that of `CCCN1C2CCCC1CC(NC(=O)c1ccc(C(C)(C)C)cc1)C2` (stereo not drawn), -2.3% (inactive). In the case of `Oc1ccc(/C=N/Nc2ncc(Cl)cc2Cl)cc1` it was 14.3% (inactive). Regarding `Cc1c(C)c2cc(Cl)c(OCC(=O)NC3CC(C)(C)NC(C)(C)C3)cc2oc1=O`, the inhibition is -11.9% (inactive). Regarding `CCCCN(CCCNC(=O)c1ccc(CS(=O)(=O)c2c(Cl)cccc2Cl)o1)Cc1ccccc1`, the inhibition is -4.4% (inactive).

As to `COC(=O)c1ccc(NS(=O)(=O)c2ccc3c(c2)n(C)c(=O)n3C)cc1`, the inhibition is -7.8% (inactive). In the case of `COc1cc(OC)nc(Oc2ccc(N)c(C)c2)n1`, the inhibition is 17.4% (inactive). In the case of `O=C(Cc1ccccc1)Nc1ccc(C(=O)Nc2ccc(O)cc2)cc1` it was 1.2% (inactive). In the case of `O=C(N=C1SC2CS(=O)(=O)CC2N1c1ccc(F)cc1F)C1CC1` (stereo not drawn) it was -8.3% (inactive); in that of `CCOc1cc(/C=C(\C#N)C(=O)Nc2cccc(C(=O)O)c2)ccc1OCc1ccccc1Cl`, 94.8% (active). With `Cc1ccc(-c2[nH]ncc2C(=O)c2ccccc2C)c(O)c1`, the inhibition was -9% (inactive).

With `CC(C)NC(=O)CN1C(=O)CSc2ccc(S(=O)(=O)N3CCCC3)cc21`, the inhibition is 15.9% (inactive).

In the case of `O=C(COc1ccccc1)NCCc1cnc[nH]1`, the inhibition was -4.2% (inactive).

Take `Cc1ccc(N=C2C(=O)Nc3c(C)cccc32)cc1`: the inhibition is -18.2% (inactive). As for `Cc1c(C)c2ccc(OCC(=O)NCCCn3ccnc3)c(C)c2oc1=O`, the figure is -9.5% (inactive); as for `Cc1nn(C)c(C)c1CCC(=O)N1CCCC(N2CCN(c3ccc(F)cc3)CC2)C1` (stereo not drawn), -3.3% (inactive); as for `CC1CCCN(CCCNC(=O)C2CCN(S(=O)(=O)N3CCC4(CC3)OCCO4)CC2)C1` (stereo not drawn), 2.1% (inactive). For the compound `COc1cc(CCNC(=O)c2ccccc2NC(=O)C2=C(C)OCCS2)cc(OC)c1OC`, the inhibition is -10.3% (inactive). Consider `CCOC(=O)C1=C(N)Oc2ccc3ccccc3c2C1c1ccc(O)c(OC)c1` (stereo not drawn), for which the inhibition is -1.4% (inactive). As for `O=C(O)CC1OCC=C2CN3CCC45c6ccccc6NC4C1C2CC35` (stereo not drawn), the figure is -2.6% (inactive); as for `Cc1c(NC(=O)c2ccc(Cl)c(S(=O)(=O)N3CCCCC3)c2)c(=O)n(-c2ccccc2)n1C`, -10.6% (inactive); as for `COc1ccc(-c2csc3ncn(Cc4ccccc4)c(=O)c23)cc1`, -2.5% (inactive). As for `CN(C(=O)COC(=O)c1cc(F)c(F)cc1Cl)c1ccccc1`, the figure is -7.5% (inactive); as for `CN(C(=O)COC(=O)c1cc(-c2ccco2)nc2ccccc12)C1CCS(=O)(=O)C1` (stereo not drawn), 98.4% (active). Turning to `COc1ccc2c(c1)cc(C(=O)N[C@@H](Cc1ccccc1)C(=O)N[C@@H](C)C(=O)O)n2C`, the inhibition is -10.4% (inactive). In the case of `CC(=O)NCCc1nc2cc(NC(=O)c3ccc([N+](=O)[O-])cc3)ccc2n1C` it was -5.3% (inactive). `CCCNC(=O)CN1C(=O)COc2ccc(S(=O)(=O)N3CC(C)CC(C)C3)cc21` (stereo not drawn): the inhibition was 5% (inactive). `CCC1CCCCN1CCCNC(=O)Cn1ncn2nc(-c3ccc(OC)cc3)cc2c1=O` (stereo not drawn): the inhibition was -4% (inactive). As for `Cc1ccc(S(=O)(=O)N2CCCCC2)c2nsnc12`, the figure is -2% (inactive); as for `COc1ccc(CCC(=O)NNC(=O)Nc2ccc(OC)c(OC)c2)cc1`, 1.3% (inactive); as for `CCC(C(=O)NCCCN1CCN(C)CC1)n1nc(C)n2c(cc3occc32)c1=O` (stereo not drawn), -10.7% (inactive).

On to `O=C(CSc1n[nH]c(=O)[nH]c1=O)Nc1ccc2c(c1)C(=O)c1ccccc1C2=O`, for which the inhibition was 98% (active). In the case of `CC(C)Oc1ccc(C(=O)Nc2ccc(S(=O)(=O)N3CCN(C)CC3)cc2)cc1` it was -10.6% (inactive); in that of `CCOc1ccc(-c2cc(C(=O)NCCCN3CCCC3)c3ccccc3n2)cc1`, -16.4% (inactive).

On to `COc1ccc(OCC(O)CN(CC(O)COc2ccc(OC)cc2)c2cccc(O)c2)cc1` (stereo not drawn), for which the inhibition is 3.9% (inactive). As for `Cc1cccc(NC(=O)c2cc(-c3ccc(C)c(C)c3O)n[nH]2)c1`, the figure is 8.4% (inactive); as for `Nc1nc(-c2cc(O)ccc2[N+](=O)[O-])cc(-c2ccccc2)c1[N+](=O)[O-]`, 80.5% (active); as for `O=C(COc1ccc(S(=O)(=O)N2CCOCC2)cc1)N1CCN(c2ccccc2)CC1`, 7.2% (inactive). In the case of `CCn1cc(C(=O)N2CCCC(N3CCN(c4cccc(C(F)(F)F)c4)CC3)C2)cn1` (stereo not drawn), the inhibition was -9% (inactive).

On to `N#CC(c1cccnc1)N1CCOCC1` (stereo not drawn), for which the inhibition was 5.3% (inactive). In the case of `Cc1ccc2[nH]c(CN3CCN(C)C(CCO)C3)c(C)c2c1` (stereo not drawn) it was -2.5% (inactive); in that of `NC(=O)C(c1ccccc1)c1ccc(C(=O)c2ccccc2)cc1` (stereo not drawn), -3.2% (inactive). `O=C(Nc1cccc2cccnc12)c1cccc(Cl)c1`: the inhibition was 2.2% (inactive).

Consider `Cc1ccc2nc(/C(C#N)=C/c3ccc(-c4cccc([N+](=O)[O-])c4)o3)[nH]c2c1`, for which the inhibition was 96.4% (active). As for `CCC(C)N(C(=O)c1csnn1)C(C(=O)NC1CCCC1)c1ccccc1F` (stereo not drawn), the figure is 10% (inactive); as for `c1ccc(-c2cc(-c3ccccc3)[n+](-c3ccccc3)c(-c3ccccc3)c2)cc1`, -14.8% (inactive). As for `CCCOc1ccc(-c2c(C(=O)N/N=C/c3cccnc3)nnn2-c2nonc2N)cc1`, the figure is 96.5% (active); as for `CCCC(=O)Nc1c(-c2ccc(C)cc2)c(=O)c2ccccc2n1C`, 2.1% (inactive). As for `O=C(NC(=S)Nc1ccccn1)c1ccc(-c2ccccc2)cc1`, the figure is 0.9% (inactive).

With `Cc1ccc(NC(=O)Nc2nnc(-c3ccncc3)s2)cc1C`, the inhibition was 94.2% (active). In the case of `COc1ccccc1-c1nc2c3ccccc3nc(=S)n2[nH]1` it was 7.9% (inactive); in that of `CC(C)c1nn2c(=O)cc(COc3cccc(NC(=O)c4ccco4)c3)nc2s1`, 10.3% (inactive); in that of `COc1cc(NC(=O)c2cnc(NCc3ccccc3)nc2C)cc(OC)c1OC`, -1.7% (inactive). As for `CN1CCN(c2nc(-c3ccccc3Cl)nc3ccccc23)CC1`, the figure is 5.7% (inactive); as for `CCOC(=O)c1sc2ncnc(Nc3cccc(C(=O)O)c3)c2c1C`, -6.2% (inactive).
